# Assay results: the supplement of paper PMC9262897, “Low-cost anti-mycobacterial drug discovery using engineered E. coli” (Nature Communications, 2022)
# Where a name gives a salt, the structure may show the parent alone. ± gives the standard deviation of the averaged measurements.
# System: E. coli TESEC Mtb DapB
# Test: growth (OD600 after 10 h); higher = more growth (less inhibition)
# Conditions: arabinose induction (level): High; compound 0.1 mM; raw OD600 reference: median of DMSO wells […], cell-free background 0.041
# Method: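 TESEC E. coli strains in which the native enzyme is deleted and replaced by arabinose-inducible Mtb Asd, DapB, CysH or TrpD, each grown in its selective medium. Strains were screened against the Prestwick library at 0.1 mM and 1% DMSO in 384-well format at low and high arabinose induction. Growth is read as OD600 after 10 h in triplicate.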
row,Compound,growth
1,CCc1cccc(CC)c1NC(=O)CN(CC(=O)O)CC(=O)O [Etifenin],0.179 ± 0.015
2,CCC(=O)[C@@]1(C)[C@H](C)C[C@H]2[C@@H]3CCC4=CC(=O)C=C[C@]4(C)[C@H]3[C@@H](O)C[C@@]21C [Rimexolone],0.197 ± 0.0062
3,"Cc1cn([C@H]2C[C@H](N=[N+]=[N-])[C@@H](CO)O2)c(=O)[nH]c1=O [Zidovudine, AZT]",0.148 ± 0.0088
4,O=C(CCCCCCC(=O)Nc1ccccc1)NO [Vorinostat],0.174 ± 0.0062
5,CN/C(=N\CCSCc1nc[nH]c1C)NC#N [Cimetidine],0.181 ± 0.012
6,O=C(N[C@H](CO)[C@H](O)c1ccc([N+](=O)[O-])cc1)C(Cl)Cl [Chloramphenicol],0.0496 ± 0.00061

# Same assay, conditions: arabinose induction (level): Low; compound 0.1 mM; raw OD600 reference: median of DMSO wells 0.227, cell-free background 0.041
row,Compound,growth
1,N=c1nc(N2CCCCC2)cc(N)n1O [Minoxidil],0.209 ± 0.019
2,CC(=O)NC[C@H]1CN(c2ccc(N3CCOCC3)c(F)c2)C(=O)O1 [Linezolid],0.0871 ± 0.0054
3,"CC(O)(P(=O)(O)O)P(=O)(O)O [Etidronic acid, disodium salt]",0.26 ± 0.015
4,COc1ccc2cc([C@@H](C)C(=O)O)ccc2c1 [(R) -Naproxen sodium salt],0.216 ± 0.052
5,NC1CCN(c2nc3c(cc2F)c(=O)c(C(=O)O)cn3-c2ccc(F)cc2F)C1 (centres undefined) [Tosufloxacin hydrochloride],0.0526 ± 0.0037
6,O=C(NCCNCC(O)COc1ccc(O)cc1)N1CCOCC1 (centres undefined) [Xamoterol hemifumarate],0.232 ± 0.024
7,Cc1cc2cc3c(C)cc(=O)oc3c(C)c2o1 [Trioxsalen],0.237 ± 0.012
8,CCCCC(=O)O[C@H]1CC[C@H]2[C@@H]3CCc4cc(O)ccc4[C@H]3CC[C@]12C [Estradiol Valerate],0.207 ± 0.0061
